The nature of assay [1]: antimalarial activity against Dd2 strain (AID 2302;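 active = growth inhibition above 50% at the single 2 µM test dose, taken to imply half-maximal potency below 2 µM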;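 also: 0% = DMSO untreated growth and 100% = chloroquine plus artemisinin killed control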). As to conditions: P. falciparum Dd2 in RBCs, LDH growth readout, 72 h; at 2 µM; hits give high values.
Assay [2] in a line: HepG2 cytotoxicity, primary screen, cytotoxicity control for P. falciparum antimalarial project, cell-based, ATP luminescence (AID 2303;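 active = inhibition above 50%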;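 also: 0% = DMSO wells and 100% = digitonin-killed cells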). As to conditions: HepG2 viability, 24-48 h, at 10 µM, hits give high values.
Assay [3] has as its target L-lactate dehydrogenase (Plasmodium falciparum (isolate CDC / Honduras)) (UniProt Q27743). As to the kind of experiment: PfLDH activity inhibition – cell lysate, 3D7 strain, counter-screen for P. falciparum growth inhibition project (AID 2304).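 Also: 0% = vehicle and 100% = reference inhibitor.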 As to conditions: P. falciparum 3D7 crude extract, LDH APAD/NBT absorbance; at 2 µM; hits give high values.
The nature of assay [4]: inhibition of 3D7 malaria parasite growth – strain 3D7 (AID 2306).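 Also: 0% = DMSO wells and 100% = chloroquine plus artemisinin control wells.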 The following applies: P. falciparum 3D7 erythrocytic growth, LDH absorbance, 72 h; at 2 µM; hits give high values.
Assay [5] concerns the target Calcium-dependent protein kinase 1 (Plasmodium falciparum (isolate 3D7)) (UniProt P62344). As to the kind of experiment: PfCDPK1 kinase inhibitors, biochemical, TCAMS library (AID 1159585; cut-off not given, nearly all actives have IC50 up to about 0.98 µM;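 also: inhibitors leave more ATP so luminescence rises with inhibition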). The following applies: recombinant PfCDPK1, Kinase-Glo ATP depletion luminescence. A general note: Kinase-Glo reads ATP consumption through a luciferase reaction.
Assay [6] addresses Plasmodium falciparum protein kinase 6 (PK6, PF3D7_1337100) (UniProt Q8IDW1). Kind of assay: PfPK6 kinase inhibitors, biochemical, TCAMS library (AID 1159586). As to conditions: recombinant PfPK6, Kinase-Glo ATP depletion luminescence.
For assay [7], the target named is Protein kinase 7 (PK7), Plasmodium falciparum 3D7 (PF3D7_0213400) (UniProt Q7YTF7). As to the kind of experiment: inhibition of Plasmodium PK7 catalytic activity – biochemical, TCAMS antimalarial set, Kinase-Glo luminescence (AID 1159587). The following applies: recombinant PfPK7, Kinase-Glo ATP depletion luminescence.
The target of assay [8] is Calcium-dependent protein kinase 4 (Plasmodium falciparum (isolate 3D7)) (UniProt Q8IBS5). As to the kind of experiment: PfCDPK4 kinase inhibitors, biochemical, TCAMS library (AID 1159588; cut-off not given, nearly all actives have IC50 up to about 0.91 µM). As to conditions: recombinant PfCDPK4, Kinase-Glo ATP depletion luminescence.

Molecules are shown by their SMILES. A number with no mark means an inactive call. For some of these results: Measured potencies and affinities stand elsewhere. The source made the active and inactive calls. Unless noted, no rule for the calls is given here.

L-lactate dehydrogenase (Plasmodium falciparum (isolate CDC / Honduras)), sequence (Q27743 whole entry, looked up): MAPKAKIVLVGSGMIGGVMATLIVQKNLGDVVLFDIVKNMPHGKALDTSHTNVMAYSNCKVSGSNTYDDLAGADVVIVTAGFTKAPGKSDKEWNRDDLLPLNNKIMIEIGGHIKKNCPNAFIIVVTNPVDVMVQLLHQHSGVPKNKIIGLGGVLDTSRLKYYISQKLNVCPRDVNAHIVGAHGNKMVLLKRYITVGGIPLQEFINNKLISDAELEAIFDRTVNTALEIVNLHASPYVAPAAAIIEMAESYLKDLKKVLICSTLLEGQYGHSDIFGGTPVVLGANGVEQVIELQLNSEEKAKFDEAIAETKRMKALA
Calcium-dependent protein kinase 4 (Plasmodium falciparum (isolate 3D7)), sequence (Q8IBS5 whole entry, looked up): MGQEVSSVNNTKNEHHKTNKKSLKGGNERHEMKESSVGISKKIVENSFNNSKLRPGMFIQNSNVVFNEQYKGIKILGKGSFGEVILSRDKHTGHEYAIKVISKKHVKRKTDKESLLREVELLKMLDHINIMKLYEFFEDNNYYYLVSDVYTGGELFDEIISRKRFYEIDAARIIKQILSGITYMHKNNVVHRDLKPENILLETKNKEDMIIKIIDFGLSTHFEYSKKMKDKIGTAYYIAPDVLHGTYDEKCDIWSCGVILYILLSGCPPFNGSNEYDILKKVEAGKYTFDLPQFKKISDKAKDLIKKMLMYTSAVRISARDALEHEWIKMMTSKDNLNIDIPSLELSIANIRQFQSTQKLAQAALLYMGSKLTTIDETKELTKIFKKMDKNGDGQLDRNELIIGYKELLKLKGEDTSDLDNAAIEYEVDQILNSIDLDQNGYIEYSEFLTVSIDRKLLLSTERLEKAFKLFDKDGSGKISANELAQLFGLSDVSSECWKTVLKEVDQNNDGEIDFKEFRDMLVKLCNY
Protein kinase 7 (PK7), Plasmodium falciparum 3D7 (PF3D7_0213400), sequence (Q7YTF7 1-343): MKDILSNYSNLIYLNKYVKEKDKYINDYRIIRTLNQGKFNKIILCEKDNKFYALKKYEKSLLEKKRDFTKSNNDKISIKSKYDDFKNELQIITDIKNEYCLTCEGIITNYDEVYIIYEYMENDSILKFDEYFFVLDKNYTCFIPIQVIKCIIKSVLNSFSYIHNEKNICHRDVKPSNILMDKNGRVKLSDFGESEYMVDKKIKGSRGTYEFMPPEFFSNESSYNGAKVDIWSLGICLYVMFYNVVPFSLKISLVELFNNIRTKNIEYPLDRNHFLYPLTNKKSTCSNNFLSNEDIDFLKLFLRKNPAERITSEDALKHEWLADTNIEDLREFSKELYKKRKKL
Plasmodium falciparum protein kinase 6 (PK6, PF3D7_1337100), sequence (Q8IDW1 1-305): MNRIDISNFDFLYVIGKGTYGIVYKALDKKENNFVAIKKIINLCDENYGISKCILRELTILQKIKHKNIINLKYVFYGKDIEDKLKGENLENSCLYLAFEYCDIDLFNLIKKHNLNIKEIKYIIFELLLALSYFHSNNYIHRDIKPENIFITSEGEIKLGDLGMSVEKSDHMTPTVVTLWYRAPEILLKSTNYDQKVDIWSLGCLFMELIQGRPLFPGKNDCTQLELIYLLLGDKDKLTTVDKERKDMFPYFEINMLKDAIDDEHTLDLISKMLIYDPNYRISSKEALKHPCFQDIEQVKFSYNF
Calcium-dependent protein kinase 1 (Plasmodium falciparum (isolate 3D7)), sequence (P62344 whole entry, looked up): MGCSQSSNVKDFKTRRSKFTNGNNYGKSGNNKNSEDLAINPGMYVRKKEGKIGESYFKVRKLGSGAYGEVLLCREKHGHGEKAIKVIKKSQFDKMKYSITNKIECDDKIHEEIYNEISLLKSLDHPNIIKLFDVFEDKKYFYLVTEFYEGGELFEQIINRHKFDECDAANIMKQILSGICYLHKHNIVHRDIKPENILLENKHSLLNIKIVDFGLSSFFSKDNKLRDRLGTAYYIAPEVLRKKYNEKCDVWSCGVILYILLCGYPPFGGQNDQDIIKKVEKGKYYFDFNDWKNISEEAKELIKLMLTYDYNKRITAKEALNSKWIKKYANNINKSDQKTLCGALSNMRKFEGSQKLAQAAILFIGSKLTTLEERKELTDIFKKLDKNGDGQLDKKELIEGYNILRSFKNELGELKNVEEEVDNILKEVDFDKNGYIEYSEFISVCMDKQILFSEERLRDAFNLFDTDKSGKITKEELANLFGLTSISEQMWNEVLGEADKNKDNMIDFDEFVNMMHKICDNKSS

In general, inhibition refers to the change of the read-out against control, counted positive when it falls. As for `CCC(CC)n1cc2c(ccc3nc(N)nc(N)c32)n1`, the figures for the growth inhibition in assay [1] and in assay [4] were -2% and 91% (active), respectively. Also, the inhibition in assay [2] is 61% (active); in assay [3], 4%. The outcome in assay [5], in assay [6], in assay [7] and in assay [8] was inactive.
Take `O=C(O[C@H]1CN[C@H](C#Cc2cc3ncnc(Nc4ccc5c(ccn5S(=O)(=O)c5cccs5)c4)c3s2)C1)N1CCOCC1`: the figures for the growth inhibition in assay [1] and in assay [4] were 48% and 85% (active), respectively. Besides, the results for the inhibition in assay [2] and in assay [3] were -4% and -1%, respectively. For the same compound, the outcome in assay [5], in assay [6], in assay [7] and in assay [8] was inactive.
For the compound `CCN(CCCN1CCCCC1)c1cc(C)nc(Nc2cc(F)cc(F)c2)n1`, the growth inhibition in assay [1] was 64% (active); in assay [4], 102% (active). The inhibition is 15% in assay [2] and 5% in assay [3]. Besides, the outcome in assay [5], in assay [6], in assay [7] and in assay [8] was inactive.
With `COc1ccccc1CN1CCC(CNC(=O)c2cc(-c3cccc(C(F)(F)F)c3)cs2)C1` (stereo not given), the growth inhibition in assay [1] was 1%; in assay [4], 84% (active). The inhibition in assay [2] was 25%; in assay [3], 4%. For the same compound, the outcome in assay [5], in assay [6], in assay [7] and in assay [8] was inactive.
As to `COc1ccc(-c2ccc([N+](=O)[O-])cc2C(=O)NCC(C)Oc2ccc(C(F)(F)F)cc2)cc1` (stereo not given), the values for the growth inhibition in assay [1] and in assay [4] were 81% (active) and 102% (active), respectively. The inhibition in assay [2] is 6%; in assay [3], 5%. The result in assay [5], in assay [6], in assay [7] and in assay [8] was inactive.
`C[C@@H](CC1CCCCC1)OC(=O)N(C)[C@@H]1CCN(C#N)C1`: the growth inhibition is 96% (active) in assay [1] and 95% (active) in assay [4]. Besides, the inhibition is 5% in assay [2] and 3% in assay [3]. Also, the outcome in assay [5], in assay [6], in assay [7] and in assay [8] was inactive.
Regarding `O=C(Nc1ccc(-c2nc3ccccc3[nH]2)cc1)c1cccc(S(=O)(=O)N2CCCC2)c1`, the results for the growth inhibition in assay [1] and in assay [4] were 64% (active) and 100% (active), respectively. In addition, the values for the inhibition in assay [2] and in assay [3] were 0% and -5%, respectively. The outcome in assay [5], in assay [6], in assay [7] and in assay [8] was inactive.
As for `O=C(/C=C/c1ccc(Cl)c(Cl)c1)NC1CCC(CN2CCC(Cc3c[nH]c4ccccc34)CC2)CC1` (stereo not given), the growth inhibition was 9% in assay [1] and 101% (active) in assay [4]. Further, the inhibition in assay [2] is 25%; in assay [3], -7%. Also, the outcome in assay [5], in assay [6], in assay [7] and in assay [8] was inactive.
As for `Cc1ccc(Cn2cnc3cc(C(=O)Nc4ccc(-c5cccc(CN(C)C)c5)cc4)ccc3c2=O)o1`, the values for the growth inhibition in assay [1] and in assay [4] were 39% and 99% (active), respectively. Further, the inhibition in assay [2] was 22%; in assay [3], 4%. Further, the result in assay [5], in assay [6], in assay [7] and in assay [8] was inactive.
With `CC1(C)N=C(N)N=C(N)N1c1cccc(Cl)c1`, the growth inhibition in assay [1] and in assay [4] was 96% (active) each time. Moreover, the inhibition in assay [2] is 69% (active); in assay [3], -1%. For the same compound, the result in assay [5], in assay [6], in assay [7] and in assay [8] was inactive.
Consider `O=C(Nc1ccc(-c2nc3ccccc3[nH]2)cc1)C1CCN(Cc2ccccc2)CC1`, for which the values for the growth inhibition in assay [1] and in assay [4] were 82% (active) and 100% (active), respectively. In addition, the inhibition in assay [2] was 12%; in assay [3], 4%. Besides, the result in assay [5], in assay [6], in assay [7] and in assay [8] was inactive.
Consider `CCOc1cc(C)ccc1C1CCN(CCCCNC(=O)c2cccc(-c3ccc(C(F)(F)F)cc3)c2)CC1`, for which the growth inhibition is 55% (active) in assay [1] and 99% (active) in assay [4]. The inhibition in assay [2] is 39%; in assay [3], 2%. Moreover, the result in assay [5], in assay [6], in assay [7] and in assay [8] was inactive.
Consider `COc1ccc(-c2nc(NC(=O)Cc3ccc4c(c3)OCCO4)sc2C)cc1`, for which the growth inhibition in assay [1] is 99% (active); in assay [4], 100% (active). Further, the inhibition in assay [2] was 0%; in assay [3], 2%. The result in assay [5], in assay [6], in assay [7] and in assay [8] was inactive.
On to `CC(=O)Nc1ccc(OCCCCN(Cc2ccccc2OC(F)(F)F)c2ccc(C(F)(F)F)c(C#N)c2)c(Cl)c1`, for which the growth inhibition in assay [1] was 96% (active); in assay [4], 89% (active). Further, the inhibition in assay [2] is 11%; in assay [3] it was -2%. The outcome in assay [5], in assay [6], in assay [7] and in assay [8] was inactive.
Turning to `CCn1ccc2c(N3CCCCS3(=O)=O)cc(C(=O)N[C@@H](Cc3ccccc3)[C@H](O)CNC(C)(C)CCCC(C)C)cc21`, the growth inhibition in assay [1] was 98% (active); in assay [4], 96% (active). The inhibition in assay [2] was 23%; in assay [3], -6%. The outcome in assay [5], in assay [6], in assay [7] and in assay [8] was inactive.
On to `CC1(CCCCN2CCC(c3c[nH]c4cnccc34)CC2)C(=O)Nc2cccc(Cl)c21` (stereo not given), for which the values for the growth inhibition in assay [1] and in assay [4] were -1% and 100% (active), respectively. Moreover, the inhibition in assay [2] was 26%; in assay [3] it was 0%. In addition, the outcome in assay [5], in assay [6], in assay [7] and in assay [8] was inactive.
Consider `C=CC[C@H](C[C@H](O)[C@H](Cc1ccccc1)NC(=O)c1nn(-c2ccccc2)nc1C)C(=O)NC1CCCCC1`, for which the growth inhibition is 3% in assay [1] and 94% (active) in assay [4]. In addition, the inhibition in assay [2] was 6%; in assay [3], 5%. The result in assay [5], in assay [6], in assay [7] and in assay [8] was inactive.
On to `O=C(Nc1ccc(CN2CCOCC2)cc1)c1ccc(-c2cc(Cl)ccc2Cl)o1`, for which the growth inhibition in assay [1] was 13%; in assay [4], 101% (active). For the same compound, the inhibition in assay [2] is 5%; in assay [3], -1%. The result in assay [5], in assay [6], in assay [7] and in assay [8] was inactive.
On to `COc1ccc2nccc([C@@H](O)CN3CCC(NC(=O)c4cccc(-c5cc(C)no5)c4)CC3)c2c1`, for which the growth inhibition in assay [1] was 89% (active); in assay [4], 93% (active). The inhibition in assay [2] is 19%; in assay [3], 1%. Further, the outcome in assay [5], in assay [6], in assay [7] and in assay [8] was inactive.
For `O=C(Nc1cccc(CN2CCCN(Cc3cccc(O)c3)CC2)c1)c1cc2ccccc2s1`, the figures for the growth inhibition in assay [1] and in assay [4] were 75% (active) and 101% (active), respectively. Also, the inhibition in assay [2] was 15%; in assay [3], -4%. In addition, the result in assay [5], in assay [6], in assay [7] and in assay [8] was inactive.
